Measurements reported in PubChem BioAssay AID1159580 (chemical genetic matrix, 2015).
Among all 5,500 compounds or so, about 2,000 (36%) were called active. Roughly 18% stayed inconclusive and do not appear here. Cut-off read from the data, not from the text of the source: active = normalized growth mostly below about 0.91 (no sharp cut-off); inconclusive = no clear call, values can overlap the other calls; inactive = mostly above about 0.92. Some of the results follow.

Test: chemical genetic growth profiling, strain panel (AID 1159580);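 note: tested at 20 µM; growth read once vehicle control cultures reached saturation at 30 °C; 1 = growth at the plate median or of vehicle wells; lower values mean less growth of the strain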
Conditions: growth OD

Measured: normalized growth

CN1CCN(CCC=C2c3ccccc3Sc3ccc(S(=O)(=O)N(C)C)cc32)CC1
inactive: S. cerevisiae deletion strains, locus YJR043C, strain POL32, hits give low values 1.01 | S. cerevisiae deletion strains, locus YJR066W, strain TOR1, hits give low values 0.922 | S. cerevisiae deletion strains, locus YKL009W, strain mrt4, hits give low values 0.971 | S. cerevisiae deletion strains, locus YKL068W, hits give low values 1.01 | S. cerevisiae deletion strains, locus YKL085W, strain MDH1 (second series), hits give low values 1 | S. cerevisiae deletion strains, locus YKL085W, strain MDH1, hits give low values 1 | S. cerevisiae deletion strains, locus YKL160W, strain elf1, hits give low values 0.97 | S. cerevisiae deletion strains, locus YKL190W, strain CNB1, hits give low values 1.02 | S. cerevisiae deletion strains, locus YKR001C, strain vps1, hits give low values 0.916 | S. cerevisiae deletion strains, locus YKR026C, strain gcn3, hits give low values 1.01 | S. cerevisiae deletion strains, locus YKR091W, strain srl3, hits give low values 1.01 | S. cerevisiae deletion strains, locus YLL001W, strain dnm1, hits give low values 0.906 | S. cerevisiae deletion strains, locus YLL026W, hits give low values 1 | S. cerevisiae deletion strains, locus YLL041C, strain sdh2, hits give low values 0.992 | S. cerevisiae deletion strains, locus YLR027C, strain aat2, hits give low values 0.982 | S. cerevisiae deletion strains, locus YLR039C, strain RIC1, hits give low values 1.27 | S. cerevisiae deletion strains, locus YLR058C, strain SHM2, hits give low values 1.01 | S. cerevisiae deletion strains, locus YLR102C, strain apc9, hits give low values 0.964 | S. cerevisiae deletion strains, locus YLR113W, strain HOG1, hits give low values 0.983 | S. cerevisiae deletion strains, locus YLR221C, strain rsa3, hits give low values 0.979 | S. cerevisiae deletion strains, locus YLR258W, strain gsy2, hits give low values 0.991 | S. cerevisiae deletion strains, locus YLR262C, strain YPT6 (second series), hits give low values 1.11 | S. cerevisiae deletion strains, locus YLR262C, strain YPT6, hits give low values 1.31 | S. cerevisiae deletion strains, locus YLR320W, strain mms22, hits give low values 0.893 | S. cerevisiae deletion strains, locus YLR330W, strain CHS5, hits give low values 1 | S. cerevisiae deletion strains, locus YLR342W, strain FKS1 (second series), hits give low values 0.99 | S. cerevisiae deletion strains, locus YLR342W, strain FKS1, hits give low values 0.954 | S. cerevisiae deletion strains, locus YLR357W, strain rsc2, hits give low values 0.983 | S. cerevisiae deletion strains, locus YLR370C, strain arc18, hits give low values 0.964 | S. cerevisiae deletion strains, locus YLR371W, strain rom2, hits give low values 0.976 | S. cerevisiae deletion strains, locus YLR384C, strain iki3, hits give low values 1.02 | S. cerevisiae deletion strains, locus YML016C, strain PPZ1, hits give low values 1 | S. cerevisiae deletion strains, locus YML120C, strain ndi1, hits give low values 0.984 | S. cerevisiae deletion strains, locus YML124C, strain tub3, hits give low values 0.988 | S. cerevisiae deletion strains, locus YMR058W, strain fet3, hits give low values 0.954 | S. cerevisiae deletion strains, locus YMR078C, strain ctf18, hits give low values 0.983 | S. cerevisiae deletion strains, locus YMR125W, strain sto1, hits give low values 1 | S. cerevisiae deletion strains, locus YMR129W, hits give low values 1.03 | S. cerevisiae deletion strains, locus YMR205C, strain PFK2, hits give low values 0.96 | S. cerevisiae deletion strains, locus YMR231W, strain pep5, hits give low values 1.02 | S. cerevisiae deletion strains, locus YMR263W, strain SAP30, hits give low values 1.02 | S. cerevisiae deletion strains, locus YMR307W, strain GAS1, hits give low values 1.07 | S. cerevisiae deletion strains, locus YNL067W, strain RPL9B, hits give low values 1.01 | S. cerevisiae deletion strains, locus YNL071W, strain lat1, hits give low values 0.978 | S. cerevisiae deletion strains, locus YNL183C, strain NPR1, hits give low values 0.946 | S. cerevisiae deletion strains, locus YNL209W, strain ssb2, hits give low values 0.972 | S. cerevisiae deletion strains, locus YNL233W, strain BNI4, hits give low values 1 | S. cerevisiae deletion strains, locus YNL248C, strain rpa49, hits give low values 0.942 | S. cerevisiae deletion strains, locus YNL250W, strain rad50, hits give low values 0.992 | S. cerevisiae deletion strains, locus YNL271C, strain bni1, hits give low values 0.986 | S. cerevisiae deletion strains, locus YNL298W, strain CLA4, hits give low values 0.977 | S. cerevisiae deletion strains, locus YNL322C, strain KRE1 (second series), hits give low values 0.996 | S. cerevisiae deletion strains, locus YNL322C, strain KRE1, hits give low values 1.01 | S. cerevisiae deletion strains, locus YNR049C, strain mso1, hits give low values 1.01 | S. cerevisiae deletion strains, locus YNR052C, strain pop2, hits give low values 0.971 | S. cerevisiae deletion strains, locus YOL006C, strain TOP1, hits give low values 0.983 | S. cerevisiae deletion strains, locus YOL012C, strain htz1 0.994 | S. cerevisiae deletion strains, locus YOL147C, strain pex11, hits give low values 0.959 | S. cerevisiae deletion strains, locus YOR001W, strain rrp6, hits give low values 0.977 | S. cerevisiae deletion strains, locus YOR061W, strain CKA2, hits give low values 1 | S. cerevisiae deletion strains, locus YOR069W, strain VPS5, hits give low values 1.01 | S. cerevisiae deletion strains, locus YOR070C, strain gyp1, hits give low values 0.991 | S. cerevisiae deletion strains, locus YOR080W, strain dia2, hits give low values 1.03 | S. cerevisiae deletion strains, locus YOR083W, strain WHI5, hits give low values 0.937 | S. cerevisiae deletion strains, locus YOR106W, strain vam3, hits give low values 1 | S. cerevisiae deletion strains, locus YOR136W, strain idh2, hits give low values 0.981 | S. cerevisiae deletion strains, locus YOR144C, strain elg1, hits give low values 0.988 | S. cerevisiae deletion strains, locus YOR184W, strain ser1, hits give low values 0.934 | S. cerevisiae deletion strains, locus YOR231W, strain MKK1, hits give low values 0.984 | S. cerevisiae deletion strains, locus YOR265W, strain rbl2, hits give low values 0.995 | S. cerevisiae deletion strains, locus YOR290C, strain snf2, hits give low values 0.913 | S. cerevisiae deletion strains, locus YOR316C, strain cot1, hits give low values 0.968 | S. cerevisiae deletion strains, locus YPL051W, strain arl3, hits give low values 0.95 | S. cerevisiae deletion strains, locus YPL078C, strain atp4, hits give low values 0.925 | S. cerevisiae deletion strains, locus YPL106C, strain sse1, hits give low values 0.947 | S. cerevisiae deletion strains, locus YPL240C, strain hsp82, hits give low values 0.999 | S. cerevisiae deletion strains, locus YPL256C, strain CLN2, hits give low values 0.965 | S. cerevisiae deletion strains, locus YPR119W, strain clb2, hits give low values 0.968 | S. cerevisiae deletion strains, locus YPR141C, strain kar3, hits give low values 1.02 | S. cerevisiae deletion strains, locus YPR163C, strain tif3, hits give low values 0.977 | S. cerevisiae deletion strains, locus YPR167C, strain met16, hits give low values 0.985 | S. cerevisiae deletion strains, strain wtn01, hits give low values 0.953 | S. cerevisiae strains, strain wild type, hits give low values 1.01
active: S. cerevisiae deletion strains, locus YLR268W, strain sec22, hits give low values 0.88 | S. cerevisiae deletion strains, locus YLR418C, strain cdc73, hits give low values 0.764 | S. cerevisiae deletion strains, locus YML032C, strain rad52, hits give low values 0.896 | S. cerevisiae deletion strains, locus YMR223W, strain ubp8, hits give low values 0.899 | S. cerevisiae deletion strains, locus YNL307C, strain MCK1, hits give low values 0.791 | S. cerevisiae deletion strains, locus YOR270C, strain vph1, hits give low values 0.763
